Unmarked numbers belong to inactive results. How the calls were made is not given here.
The compounds below were run on Aerobactin synthetase IucA (Klebsiella pneumoniae hvKP1) (assay: Biochemical IucA enzyme inhibition primary screen of the Spectrum library (AID 1346200;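 further: 100% = wells without compound and 0% = wells lacking enzyme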)). Conditions: malachite green pyrophosphate, A620, at 8 µM, active compounds read low.

SMILES | activity remaining [%]
CC(C)(C)NC[C@@H](O)COc1nsnc1N1CCOCC1 | 99.4
CC(C)(Sc1cc(C(C)(C)C)c(O)c(C(C)(C)C)c1)Sc1cc(C(C)(C)C)c(O)c(C(C)(C)C)c1 | 89.7
CC1(C)O[C@@H]2CC3C4C[C@H](F)C5=CC(=O)CC[C@]5(C)C4[C@@H](O)C[C@]3(C)[C@]2(C(=O)CO)O1 (some centres undefined) | 118
C[C@]12C=CC(=O)C=C1CCC1C2C(=O)C[C@@]2(C)C1CC[C@]2(O)C(=O)CO (some centres undefined) | 101

From PubChem BioAssay
